The record followed here is PubChem BioAssay.

One may read the inhibition as the relative decrease from the control value, in per cent.

Inconclusive results are not listed. Calls of active or inactive are those of the source.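 The calls were made as follows, unless noted: active = efflux inhibition above 0.42, the validation set average plus 4 SD; inconclusive = no clear call, values can overlap the other calls; inactive = the rest.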

Test [1] can be described thus: yeast TOR pathway RPL19A-GFP modulators, primary screen, cell-based, S. cerevisiae, multiplex flow cytometry (AID 1862; in the data active = percent of DMSO control GFP below about 86%;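 also: lower values mimic rapamycin by blocking the RPL19A rise seen in DMSO cells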). As to conditions: S. cerevisiae RPL19A-GFP strain, flow cytometry fluorescence, 3 h; at 10 µM; stronger effect = lower value.
A short description of test [2]: modulators of MEP2-GFP levels in yeast, primary screen, S. cerevisiae, multiplex flow cytometry (AID 1867;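 active = GFP response, as percent of the DMSO control, above the screen-wide mean plus 3 SD, about 139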;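 also: median GFP channel fluorescence of barcode-gated MEP2-GFP cells measured by flow cytometry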). As to conditions: S. cerevisiae MEP2-GFP strain, 3 h, at 10 µM, stronger effect = higher value, 100% means same as DMSO wells. In general terms: A flow cytometer gives signals particle by particle.
The nature of test [3]: modulators of CIT2-GFP expression in yeast, primary screen, S. cerevisiae, GFP fusion, multiplex flow cytometry (AID 1870;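 active = percent response above a set limit, the screen-wide mean plus 3 SD, cut at about 130% in these data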;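 also: barcoded CIT2-GFP strain pooled with four other GFP strains with rapamycin as positive control; median GFP fluorescence per well over plate mean of DMSO wells so 100% = DMSO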). Particulars: 3 h, at 10 µM, stronger effect = higher value.
Test [4] is described as follows: modulators of LAP4-GFP expression in yeast, primary screen, S. cerevisiae, multiplex flow cytometry (AID 1873;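 active = GFP signal, as percent of the solvent control, above the screen mean plus 3 SD, about 149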). As to conditions: 3 h, at 10 µM, stronger effect = higher value.
The nature of test [5]: modulators of AGP1-GFP expression in yeast TOR pathway, primary screen, cell-based, multiplex flow cytometry, S. cerevisiae (AID 1887;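 active = GFP signal above the screen-wide mean plus 3 SD, that is over about 124.5% of the solvent control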;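 also: AGP1-GFP fusion strain of S. cerevisiae within a five-strain barcoded multiplex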). As to conditions: 3 h, at 10 µM, stronger effect = higher value.
Test [6] can be described thus: inhibitors of CD8+ T cell-vesicle binding, pilot screen, LFA-1/ICAM-1 modulator project, MLPCN validation set, flow cytometry (AID 2523;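 active = response below a set limit, under 55% cells CD8-positive and vesicle-bound, and CD8 cells' 90th-percentile brightness under 279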;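 as to vesicle binding response: mean PE anti-B7-1 fluorescence of CD8+ cells relative to row control; 100% = QL9-loaded vesicles with DMSO vehicle in the same plate row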). As to conditions: 2C mouse CD8+ T cells, at 7 µM, stronger effect = lower value; double positive events: measured here: CD8+/vesicle+ event percentage.
Test [7] has as its target Integrin beta-1 (Homo sapiens) + Integrin alpha-4 (Homo sapiens) (UniProt P13612+P05556). Kind of test: inhibition of HUTS-21 binding to VLA-4, pilot screen, VLA-4 allosteric modulator project, U937 cells, HUTS-21 mAb, flow cytometry, validation set (AID 2674;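 active = inhibition above 50%, about 3 SD of the validation set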;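 also: antibody binding induced by the VLA-4 ligand LDV present at three times its Kd; 0% = LDV ligand with antibody and no compound and 100% = antibody without LDV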). As to conditions: HUTS-21 LIBS mAb binding, at 6.7 µM, stronger effect = higher value, binding induced by LDV ligand.
A short description of test [8]: superoxide lowering in aged yeast cells, pilot screen, validation compound set (AID 2706;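 active = superoxide response below 65% of plate, a cut near 3 SD across the whole screen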;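 also: yeast exposed to compound for one week at 30 degrees C before staining; 100% = mean of all compound wells on the same plate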). As to conditions: S. cerevisiae aging, superoxide DHE fluorescence; at 10 µM; stronger effect = lower value.
Test [9] deals with Beta-adrenergic receptor kinase 1 (Homo sapiens) (UniProt P25098). Nature of the test: GRK2 binders displacing RNA aptamer, biochemical, validation, human GRK2, bead flow cytometry (AID 488806;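 active = aptamer binding inhibition above 30%, about 3 SD of noise from non-fluorescent compounds; inactive = inhibition at or below 30%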). As to conditions: bead-bound GRK2, FAM-aptamer displacement, at 10 µM, stronger effect = higher value.
Sequence of Beta-adrenergic receptor kinase 1 (Homo sapiens) (P25098 whole entry, looked up): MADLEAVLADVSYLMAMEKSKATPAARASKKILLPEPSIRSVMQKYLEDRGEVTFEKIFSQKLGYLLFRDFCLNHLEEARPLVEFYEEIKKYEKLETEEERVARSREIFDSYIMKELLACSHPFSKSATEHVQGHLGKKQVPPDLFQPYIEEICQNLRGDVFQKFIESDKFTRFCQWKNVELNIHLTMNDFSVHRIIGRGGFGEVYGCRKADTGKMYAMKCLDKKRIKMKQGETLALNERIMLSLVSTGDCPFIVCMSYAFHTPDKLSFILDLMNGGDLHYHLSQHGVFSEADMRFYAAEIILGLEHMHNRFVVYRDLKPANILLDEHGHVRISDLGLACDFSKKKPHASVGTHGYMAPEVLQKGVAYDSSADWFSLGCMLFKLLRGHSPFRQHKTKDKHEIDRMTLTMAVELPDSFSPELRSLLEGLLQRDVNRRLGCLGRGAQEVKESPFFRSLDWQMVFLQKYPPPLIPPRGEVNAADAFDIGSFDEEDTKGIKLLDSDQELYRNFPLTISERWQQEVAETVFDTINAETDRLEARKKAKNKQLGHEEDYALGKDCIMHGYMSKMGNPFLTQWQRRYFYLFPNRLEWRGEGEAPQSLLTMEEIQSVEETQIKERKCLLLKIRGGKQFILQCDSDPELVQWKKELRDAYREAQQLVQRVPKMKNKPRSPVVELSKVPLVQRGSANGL
In test [10] the target is Beta-2 adrenergic receptor (Homo sapiens) (UniProt P07550). Nature of the test: beta2AR agonists driving receptor internalization, pilot screen, cell-based, FAP fluorogen, flow cytometry, validation set (AID 504459;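 active = percent response above 42, roughly 3 SD of non-fluorescent test compounds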;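 also: agonist-driven loss of surface beta2AR via internalization measured by FAP dye flow cytometry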). As to conditions: Am2.2-beta2AR cells, FAP surface receptor flow cytometry; at 10 µM; stronger effect = higher value.
Sequence of Beta-2 adrenergic receptor (Homo sapiens) (P07550 whole entry, looked up): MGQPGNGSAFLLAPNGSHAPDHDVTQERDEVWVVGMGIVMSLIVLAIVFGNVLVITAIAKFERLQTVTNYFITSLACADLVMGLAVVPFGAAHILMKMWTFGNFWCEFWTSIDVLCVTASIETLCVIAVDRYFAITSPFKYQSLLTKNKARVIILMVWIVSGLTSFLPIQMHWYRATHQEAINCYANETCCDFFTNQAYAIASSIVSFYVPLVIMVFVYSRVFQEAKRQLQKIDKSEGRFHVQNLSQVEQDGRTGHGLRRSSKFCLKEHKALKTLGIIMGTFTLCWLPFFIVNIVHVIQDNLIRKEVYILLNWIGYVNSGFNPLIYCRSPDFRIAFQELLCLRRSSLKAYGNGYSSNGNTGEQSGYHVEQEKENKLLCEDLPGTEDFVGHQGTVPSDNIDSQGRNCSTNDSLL
In test [11] the target is AP-2 complex subunit beta (Homo sapiens) (UniProt P63010). Nature of the test: inhibitors of arrestin peptide binding to AP2, pilot screen, biochemical, validation set, GST-AP2 beads, flow cytometry (AID 504541;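 active = inhibition above 54%, about 3 SD of non-fluorescent compounds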;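 also: AP2 carries R879A mutation and is captured from E. coli lysate; bead-bound FITC arrestin peptide fluorescence measuring arrestin peptide binding to AP2; 0% = DMSO wells and 100% = excess unlabeled arrestin peptide control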). Particulars: FITC arrestin peptide, at 10 µM, stronger effect = higher value, AP2 beta2 appendage fragment, R879A mutant.
Sequence of AP-2 complex subunit beta (Homo sapiens) (P63010 whole entry, looked up, the tested form may be a part, one chain of several): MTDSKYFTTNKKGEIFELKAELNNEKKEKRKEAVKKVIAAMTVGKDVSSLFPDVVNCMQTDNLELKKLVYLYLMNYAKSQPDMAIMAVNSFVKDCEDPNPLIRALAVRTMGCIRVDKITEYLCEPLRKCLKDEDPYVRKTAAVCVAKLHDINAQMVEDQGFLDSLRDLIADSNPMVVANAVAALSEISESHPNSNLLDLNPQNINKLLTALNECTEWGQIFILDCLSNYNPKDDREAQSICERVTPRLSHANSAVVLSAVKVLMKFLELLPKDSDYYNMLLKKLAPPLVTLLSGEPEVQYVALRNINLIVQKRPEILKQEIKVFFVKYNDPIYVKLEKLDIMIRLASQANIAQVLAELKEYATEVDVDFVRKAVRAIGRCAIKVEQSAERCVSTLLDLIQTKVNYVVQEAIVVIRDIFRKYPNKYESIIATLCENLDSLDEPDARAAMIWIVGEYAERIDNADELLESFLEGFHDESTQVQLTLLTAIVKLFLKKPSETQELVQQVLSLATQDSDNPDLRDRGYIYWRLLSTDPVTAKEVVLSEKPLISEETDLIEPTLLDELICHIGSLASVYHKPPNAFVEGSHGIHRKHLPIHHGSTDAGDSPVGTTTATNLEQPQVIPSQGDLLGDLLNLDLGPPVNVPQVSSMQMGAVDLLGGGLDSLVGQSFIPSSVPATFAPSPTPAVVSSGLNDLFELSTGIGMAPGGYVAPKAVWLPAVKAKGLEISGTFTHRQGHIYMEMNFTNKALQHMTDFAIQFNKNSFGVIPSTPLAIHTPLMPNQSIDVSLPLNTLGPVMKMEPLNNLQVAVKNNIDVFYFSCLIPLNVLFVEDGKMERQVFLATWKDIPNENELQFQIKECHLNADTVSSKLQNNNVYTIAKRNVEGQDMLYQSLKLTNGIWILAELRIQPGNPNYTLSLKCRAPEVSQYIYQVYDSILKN
The nature of test [12]: yeast V-ATPase proton transport modulators, S. cerevisiae, pHLuorin, HTS validation (AID 504600; in the data active = response above about 15%;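 also: plate controls were DMSO for no effect and reference compound for full effect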). As to conditions: S. cerevisiae pHLuorin cytosolic pH, at 10 µM, stronger effect = higher value.
The subject of test [13] is anti-desmoglein-3 scFv antibody binding to human DSG3. Kind of test: inhibitors of anti-DSG3 scFv binding to DSG3, pilot screen, biochemical, validation compound set, bead-based, flow cytometry (AID 588368;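 active = binding below the plate cutoff, the plate median minus 3 SD, with a reading above zero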;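 also: signal is the median channel fluorescence of bead-bound GFP antibody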). Particulars: Protein G beads, DSG3-Fc, scFv-GFP binding, at 10 µM, stronger effect = lower value.
Test [14] can be described thus: inhibitors of fungal efflux pumps CDR1, CDR2, MDR1, pilot screen, validation compound set, multiplex, phenotypic (AID 588506).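 Also: Nile Red retained in cells so higher fluorescence means more efflux inhibition; 0 = negative control wells and 1 = enniatin B 25 µM full block.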 Particulars: S. cerevisiae pump-expressing triplex, Nile Red efflux flow cytometry; at 10 µM; stronger effect = higher value; the pumps come from Candida albicans.
Test [15] has as its target ATP-binding cassette sub-family B member 6 (Homo sapiens) (UniProt Q9NP58). Kind of test: ABCB6 transporter inhibitors, pilot screen, K562-ABCB6 cells, flow cytometry, validation set (AID 588550;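 active = inhibition above the screen-wide mean plus 3 SD, about 51%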;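 also: 0% = DMSO wells and 100% = benzethonium chloride 70 µM positive control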). Particulars: K562-ABCB6 porphyrin accumulation, 1 h, at 10 µM, stronger effect = higher value.
A short description of test [16]: promoters of myeloid differentiation in arrested cells, primary screen, cell-based, GFP/MAC1 double positive, flow cytometry, validation set (AID 588685;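 active = differentiation response of at least 50%, scaled between solvent and reference control, from cells with both markers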;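 also: compound exposure lasts four days before antibody staining and flow analysis; 0% = DMSO wells and 100% = 5 µM fulvestrant positive control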). As to conditions: ER-HoxA9 marrow cells, stronger effect = higher value, normalized: vehicle 0, fulvestrant 100.

Sequence of Integrin beta-1 (Homo sapiens) + Integrin alpha-4 (Homo sapiens) (P05556 whole entry, looked up): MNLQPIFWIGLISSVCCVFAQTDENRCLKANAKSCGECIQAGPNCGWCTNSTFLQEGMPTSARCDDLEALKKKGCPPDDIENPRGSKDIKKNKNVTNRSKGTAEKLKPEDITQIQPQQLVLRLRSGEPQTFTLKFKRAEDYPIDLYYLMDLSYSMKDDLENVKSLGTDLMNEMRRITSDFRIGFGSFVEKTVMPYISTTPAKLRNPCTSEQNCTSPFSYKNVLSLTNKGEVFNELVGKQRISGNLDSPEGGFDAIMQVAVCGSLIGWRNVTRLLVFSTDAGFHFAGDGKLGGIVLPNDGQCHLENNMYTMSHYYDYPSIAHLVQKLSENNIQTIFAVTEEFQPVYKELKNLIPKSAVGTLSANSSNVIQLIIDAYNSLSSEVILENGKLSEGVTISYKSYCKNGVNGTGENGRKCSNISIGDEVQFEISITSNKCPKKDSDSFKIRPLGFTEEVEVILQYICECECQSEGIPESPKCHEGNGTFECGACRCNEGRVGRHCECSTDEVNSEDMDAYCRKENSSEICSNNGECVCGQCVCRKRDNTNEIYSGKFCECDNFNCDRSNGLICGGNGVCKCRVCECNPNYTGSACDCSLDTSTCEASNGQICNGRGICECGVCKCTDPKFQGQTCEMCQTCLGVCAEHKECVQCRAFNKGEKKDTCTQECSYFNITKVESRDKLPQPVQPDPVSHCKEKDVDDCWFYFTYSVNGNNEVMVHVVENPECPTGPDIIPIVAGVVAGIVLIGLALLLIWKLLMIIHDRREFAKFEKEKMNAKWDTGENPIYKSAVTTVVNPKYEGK
Sequence of Integrin beta-1 (Homo sapiens) + Integrin alpha-4 (Homo sapiens) (P13612 whole entry, looked up): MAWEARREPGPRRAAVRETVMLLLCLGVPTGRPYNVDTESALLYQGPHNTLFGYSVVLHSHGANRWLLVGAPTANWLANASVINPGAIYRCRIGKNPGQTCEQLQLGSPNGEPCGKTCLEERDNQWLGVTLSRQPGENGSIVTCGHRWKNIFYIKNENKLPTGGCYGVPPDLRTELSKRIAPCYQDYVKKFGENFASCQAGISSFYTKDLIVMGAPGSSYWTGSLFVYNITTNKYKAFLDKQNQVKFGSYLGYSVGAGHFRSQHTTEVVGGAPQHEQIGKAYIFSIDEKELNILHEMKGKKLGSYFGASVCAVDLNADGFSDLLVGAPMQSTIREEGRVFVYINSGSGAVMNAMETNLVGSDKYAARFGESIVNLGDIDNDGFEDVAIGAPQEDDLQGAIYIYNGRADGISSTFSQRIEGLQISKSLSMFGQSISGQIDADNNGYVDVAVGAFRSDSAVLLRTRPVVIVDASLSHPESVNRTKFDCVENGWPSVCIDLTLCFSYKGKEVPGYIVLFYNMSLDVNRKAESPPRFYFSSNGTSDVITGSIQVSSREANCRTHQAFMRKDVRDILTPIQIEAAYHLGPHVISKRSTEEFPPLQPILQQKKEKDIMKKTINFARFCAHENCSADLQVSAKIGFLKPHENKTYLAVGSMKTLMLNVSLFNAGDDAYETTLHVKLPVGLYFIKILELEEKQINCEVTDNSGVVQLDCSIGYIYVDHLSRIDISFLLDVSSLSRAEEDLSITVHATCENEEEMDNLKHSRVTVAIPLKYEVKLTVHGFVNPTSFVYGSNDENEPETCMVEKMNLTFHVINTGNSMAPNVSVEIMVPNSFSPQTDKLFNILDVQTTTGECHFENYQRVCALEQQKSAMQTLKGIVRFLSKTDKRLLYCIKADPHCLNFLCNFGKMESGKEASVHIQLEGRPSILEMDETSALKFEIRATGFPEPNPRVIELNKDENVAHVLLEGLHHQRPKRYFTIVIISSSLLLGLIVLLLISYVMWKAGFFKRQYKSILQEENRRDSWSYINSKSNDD
Sequence of ATP-binding cassette sub-family B member 6 (Homo sapiens) (Q9NP58 whole entry, looked up): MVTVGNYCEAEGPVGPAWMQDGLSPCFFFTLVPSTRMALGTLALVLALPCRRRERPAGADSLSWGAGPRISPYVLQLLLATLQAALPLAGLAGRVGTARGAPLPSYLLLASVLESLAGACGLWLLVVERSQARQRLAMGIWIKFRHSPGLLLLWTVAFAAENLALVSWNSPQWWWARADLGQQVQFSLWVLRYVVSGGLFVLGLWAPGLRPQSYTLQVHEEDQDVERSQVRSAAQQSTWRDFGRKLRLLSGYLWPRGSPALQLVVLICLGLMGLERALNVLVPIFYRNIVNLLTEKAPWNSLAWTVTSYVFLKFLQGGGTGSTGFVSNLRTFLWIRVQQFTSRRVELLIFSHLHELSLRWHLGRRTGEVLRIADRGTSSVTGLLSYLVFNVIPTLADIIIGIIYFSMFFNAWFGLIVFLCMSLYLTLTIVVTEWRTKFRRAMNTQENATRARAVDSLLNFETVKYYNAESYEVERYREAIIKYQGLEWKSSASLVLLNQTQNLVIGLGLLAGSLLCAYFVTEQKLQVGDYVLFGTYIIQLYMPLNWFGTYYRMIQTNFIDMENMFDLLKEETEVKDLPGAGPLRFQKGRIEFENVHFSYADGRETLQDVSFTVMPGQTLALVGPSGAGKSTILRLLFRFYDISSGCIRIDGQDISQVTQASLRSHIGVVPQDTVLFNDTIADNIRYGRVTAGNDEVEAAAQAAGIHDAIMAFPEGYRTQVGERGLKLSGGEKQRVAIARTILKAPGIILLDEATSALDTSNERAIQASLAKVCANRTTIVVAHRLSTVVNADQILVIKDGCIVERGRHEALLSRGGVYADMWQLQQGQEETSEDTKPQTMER

With `Cc1ccc2ncnc(NCCCCCC(=O)O)c2c1`, the percent of DMSO control GFP in test [1] is 105% (inactive). Further, the GFP response vs DMSO in test [2] is 103% (inactive); in test [4] it was 106% (inactive). The percent response of DMSO control in [3] was 105% (inactive). Further, the GFP response, % of DMSO in test [5] was 108% (inactive). For the same compound, the double positive events in test [6] came to 64.6%. Besides, the vesicle binding response in [6] is 130% (inactive). Further, the inhibition in [7] is 8.29% (inactive); in test [11] it was 13.1% (inactive); in test [15], 4% (inactive). In [8], the superoxide response (% of plate) is 114% (inactive). Also, the aptamer binding inhibition in test [9] was -1% (inactive). Moreover, the response is 0.4% (inactive) in [10] and 5.01% (inactive) in test [12]. Further, the binding (% of control) in test [13] was 101% (inactive). In addition, the efflux inhibition (fraction of control) in test [14] was 0.135 (inactive). In addition, the differentiation response in [16] is -14.8% (inactive).
For `Cc1ccc(S(=O)(=O)NC(C(=O)Oc2cc3oc(=O)cc(C)c3cc2Cl)C(C)C)cc1` (stereo not drawn), in [1], the percent of DMSO control GFP is 102% (inactive). The GFP response vs DMSO in [2] is 102% (inactive); in test [4] it was 103% (inactive). Besides, the percent response of DMSO control in [3] is 97.7% (inactive). The GFP response, % of DMSO in [5] was 111% (inactive). For the same compound, the double positive events in test [6] came to 62.7%. Further, in [6], the vesicle binding response was 264% (inactive). Also, the results for the inhibition in test [7], in test [11] and in test [15] were 3.99% (inactive), -3.53% (inactive) and 7% (inactive), respectively. In test [8], the superoxide response (% of plate) is 98.7% (inactive). Besides, the aptamer binding inhibition in [9] is 3% (inactive). Besides, the response in [10] is -20.1% (inactive); in test [12] it was 1.33% (inactive). Also, the binding (% of control) in test [13] was 98.7% (inactive). The efflux inhibition (fraction of control) in [14] was 0.21 (inactive). In addition, the differentiation response in test [16] is -0.06% (inactive).
As for `CCCc1cc(C(N)=S)ccn1`, in test [1], the percent of DMSO control GFP was 96.9% (inactive). The GFP response vs DMSO in [2] is 99.6% (inactive); in [4], 91.4% (inactive). Moreover, in test [3], the percent response of DMSO control is 101% (inactive). Further, the GFP response, % of DMSO in test [5] is 93.1% (inactive). The double positive events in [6] is 60.4%. Besides, in test [6], the vesicle binding response was 190% (inactive). Further, the inhibition in test [7] is 0.94% (inactive); in test [11], 7.42% (inactive); in test [15] it was -25% (inactive). For the same compound, the superoxide response (% of plate) in [8] is 97% (inactive). Further, in [9], the aptamer binding inhibition was 2% (inactive). Besides, the response is -5.23% (inactive) in [10] and -1.93% (inactive) in test [12]. Moreover, the binding (% of control) in [13] is 97.6% (inactive). Besides, the efflux inhibition (fraction of control) in test [14] was -0.28 (inactive). The differentiation response in test [16] is -18.4% (inactive).
`COC(=O)C1=C(C)N(Cc2ccco2)C(=O)/C1=C\c1ccc([N+](=O)[O-])cc1`: in test [1], the percent of DMSO control GFP is 102% (inactive). Also, the GFP response vs DMSO was 103% (inactive) in test [2] and 95.3% (inactive) in test [4]. Further, the percent response of DMSO control in test [3] was 97.8% (inactive). Moreover, the GFP response, % of DMSO in test [5] is 96.2% (inactive). Further, the double positive events in test [6] stood at 66.2%. For the same compound, the vesicle binding response in test [6] was 232% (inactive). In addition, the inhibition in [7] was -274% (inactive); in test [11], 43.9% (inactive); in test [15] it was -55% (inactive). Moreover, the superoxide response (% of plate) in test [8] is 112% (inactive). The aptamer binding inhibition in [9] was -4% (inactive). Moreover, the response is 15.1% (inactive) in test [10] and -6.06% (inactive) in test [12]. Further, the binding (% of control) in test [13] is 205% (inactive). Also, the efflux inhibition (fraction of control) in test [14] is 0.18 (inactive). Further, in [16], the differentiation response was 42.3% (inactive).
